# Reference: PubChem BioAssay
# “And” between values parts separate entries of the source, which are not always exact repeats. Identical values can stand only once. For part of these data: Potency and affinity values are given separately. The source made the active and inactive calls.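 The calls were made as follows: active = luciferase signal above three times the same-plate solvent-only control wells; inactive = the rest.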
# Tests used:
# [1] = target: Mitogen-activated protein kinase 7 (Homo sapiens) (UniProt Q13164); assay: ERK5 transactivation activators in reporter cells, primary screen, cell-based, HTS (AID 1508626); details: HeLa Gal4-ERK5 transactivation, 18 h, at 5 µM, stronger effect = higher value;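 also: luciferase driven by Gal4-ERK5 fusion binding five Gal4 sites before minimal TATA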
# Mitogen-activated protein kinase 7 (Homo sapiens), sequence (Q13164 whole entry, looked up, the tested form may be a part): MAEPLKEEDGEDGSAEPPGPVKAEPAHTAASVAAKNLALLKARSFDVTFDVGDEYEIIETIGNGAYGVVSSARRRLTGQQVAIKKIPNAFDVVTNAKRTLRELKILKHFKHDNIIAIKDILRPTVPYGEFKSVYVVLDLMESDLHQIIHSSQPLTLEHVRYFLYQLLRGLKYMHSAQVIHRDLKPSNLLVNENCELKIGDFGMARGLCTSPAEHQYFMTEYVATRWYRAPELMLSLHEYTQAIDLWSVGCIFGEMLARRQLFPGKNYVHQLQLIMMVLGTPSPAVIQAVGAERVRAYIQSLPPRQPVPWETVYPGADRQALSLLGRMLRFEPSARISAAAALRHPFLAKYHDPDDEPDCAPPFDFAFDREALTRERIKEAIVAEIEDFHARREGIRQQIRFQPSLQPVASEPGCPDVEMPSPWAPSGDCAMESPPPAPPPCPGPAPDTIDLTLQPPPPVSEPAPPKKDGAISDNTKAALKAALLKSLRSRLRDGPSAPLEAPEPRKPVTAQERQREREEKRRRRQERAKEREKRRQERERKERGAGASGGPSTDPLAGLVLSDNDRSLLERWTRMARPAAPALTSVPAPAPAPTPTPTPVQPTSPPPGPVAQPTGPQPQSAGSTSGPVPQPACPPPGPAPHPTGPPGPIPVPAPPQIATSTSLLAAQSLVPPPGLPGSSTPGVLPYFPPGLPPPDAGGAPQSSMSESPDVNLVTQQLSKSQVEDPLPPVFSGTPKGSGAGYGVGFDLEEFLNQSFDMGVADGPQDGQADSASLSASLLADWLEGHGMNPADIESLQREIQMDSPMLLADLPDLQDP
# [2] = rescue of polyQ-huntingtin neuronal dysfunction in worms, whole organism, C. elegans mechanosensory neurons, N-terminal huntingtin (AID 1599); details: touch response, stronger effect = higher value
# [3] = inhibitors of mitochondrial cytochrome c release, biochemical, purified mitochondria (AID 1603); details: stronger effect = lower value;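 also: mouse liver mitochondria challenged with calcium chloride; signal normalized to the plate average as 100%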
# [4] = inhibitors of polyQ protein aggregation (AID 1604); details: polyglutamine-induced protein aggregation inhibition assay; stronger effect = higher value; tested at 2.5 µM
# [5] = enhancers of glutamate uptake in motor neurons, MN-1 cell line (AID 1612); details: MN-1 motor neuron cells, stronger effect = higher value;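 also: tested at 1 µM final; 0% = mean of DMSO vehicle wells on each plate; positive means more glutamate uptake than control and negative means less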
# [6] = reducers of polyQ inclusions in PC12 cells, cell-based, NGF-treated PC12, GFPQ80 (AID 1614); details: PC12 NGF-treated GFP-polyQ80 inclusion reduction;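 also: lower means fewer inclusions and 0 means no inclusions at all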
# [7] = suppressors of polyglutamine aggregation in yeast, 75Q-TubH (AID 1616); details: S. cerevisiae 75Q-TubH polyglutamine aggregation suppression; stronger effect = higher value
smiles,measurement,setting,value
COc1ccc(/C=C/C(=O)O)cc1OC,luciferase signal,[1],52 AU (inactive) and 80 AU (inactive)
O=C(/C=C/c1ccc(O)cc1)c1ccccc1O,luciferase signal,[1],96 AU (inactive)
COc1ccc(/C=C/C(=O)c2cc(O)ccc2O)cc1,luciferase signal,[1],80 AU (inactive)
COc1ccc(/C=C/C(=O)c2ccc(O)cc2O)cc1,luciferase signal,[1],100 AU (inactive)
CC(=O)O[C@@H]1CC2C(C)(C)[C@H](O)C=C[C@]2(C)C2CC[C@@]3(C)[C@H](c4ccoc4)OC(=O)C4OC43[C@@]21C (stereo partly specified),luciferase signal,[1],56 AU (inactive)
Cc1cc(O)c(C=O)c2c1C(=O)Oc1c(COC(=O)/C=C/C(=O)O)c(O)c(C(=O)O)c(C)c1O2,luciferase signal,[1],16 AU (inactive)
CC(=O)O[C@@H]1CC2C(C)(C)C(=O)C3OC3[C@]2(C)C2CC[C@@]3(C)[C@H](c4ccoc4)OC(=O)C4OC43[C@@]21C (stereo partly specified),luciferase signal,[1],4 AU (inactive)
O=C(O)c1ccc2c(c1)OCO2,luciferase signal,[1],48 AU (inactive)
COc1cc(O)c(C(=O)/C=C/c2ccc(O)c(OC)c2)c(OC)c1,luciferase signal,[1],60 AU (inactive)
COc1ccc2oc3ccccc3c(=O)c2c1,luciferase signal,[1],88 AU (inactive)
COc1ccc([C@H]2COc3c(ccc(O)c3OC)C2)c(OC)c1O,luciferase signal,[1],60 AU (inactive)
COc1ccc(-c2cc(=O)c3c(OC)c(OC)c(OC)cc3o2)cc1OC,luciferase signal,[1],36 AU (inactive)
CC(=O)Oc1cc(OC(C)=O)c2c(c1)O[C@H](c1ccc(OC(C)=O)c(OC(C)=O)c1)[C@@H](OC(C)=O)C2,luciferase signal,[1],16 AU (inactive)
COc1ccc(-c2cc(=O)c3c(O)cc(OC)c(OC)c3o2)c(OC)c1,luciferase signal,[1],108 AU (inactive)
CC(=O)Oc1ccc2c(c1C(C)C)CCC1C(C)(C)CCC[C@]21C (stereo partly specified),luciferase signal,[1],20 AU (inactive)
O=c1cc(-c2ccc(O)cc2)oc2ccc(O)cc12,luciferase signal,[1],52 AU (inactive)
CC(=O)Oc1cc2c(c(C)c1OC(C)=O)CC=C1[C@@]2(C)CC[C@@]2(C)C3C[C@](C)(C(=O)O)CC[C@]3(C)CC[C@]12C (stereo partly specified),luciferase signal,[1],48 AU (inactive)
COc1cc2oc3cc(OC)c(OC)c(CC=C(C)C)c3c(=O)c2c(OC)c1CC=C(C)C,luciferase signal,[1],164 AU (inactive)
CC1(C)C(=O)[C@@H]2C[C@@]3(O)C4=CC(=O)O[C@@H](c5ccoc5)[C@]4(C)CCC3C(C)(C2=O)[C@H]1CC(=O)O (stereo partly specified),luciferase signal,[1],20 AU (inactive)
C#CCCCCCCCCCCCc1ccco1,luciferase signal,[1],148 AU (inactive)
CC(=O)OCC(OC(C)=O)C(OC(C)=O)C(OC(C)=O)C(OC(C)=O)C(COC(C)=O)OC(C)=O (stereo unspecified),luciferase signal,[1],80 AU (inactive)
CC(C)CC(NC(=O)CCN)C(=O)O (stereo unspecified),rescue above control,[2],6.33
same,cytochrome c release ratio,[3],1.04
same,inhibition of aggregation,[4],57.6%
same,glutamate uptake change,[5],14.1%
same,inclusion score,[6],2
same,aggregation suppression score,[7],1.32
CC1(C)C2CC[C@]3(C)C(C(=O)C=C4[C@H]5C[C@@](C)(C(=O)O)CC[C@]5(C)CC[C@]43C)[C@@]2(C)CC[C@@H]1O (stereo partly specified),rescue above control,[2],0.7
same,cytochrome c release ratio,[3],1.2
same,inhibition of aggregation,[4],25.5%
same,glutamate uptake change,[5],-60.4%
same,inclusion score,[6],2
same,aggregation suppression score,[7],0.949
CC(=O)[C@@]1(O)CCC2C3C=C(Cl)C4=CC(=O)[C@@H]5CC5[C@]4(C)C3CC[C@@]21C (stereo partly specified),rescue above control,[2],12.8
same,cytochrome c release ratio,[3],1.45
same,inhibition of aggregation,[4],9.8%
same,glutamate uptake change,[5],-5.81%
same,inclusion score,[6],2
same,aggregation suppression score,[7],0.681
CCCC(=O)Nc1ncnc2c1ncn2C1O[C@@H]2COP(=O)(O)O[C@H]2[C@H]1OC(=O)CCC (stereo partly specified),rescue above control,[2],1.51
same,cytochrome c release ratio,[3],0.87
same,inhibition of aggregation,[4],77.8%
same,glutamate uptake change,[5],4.01%
same,inclusion score,[6],2
same,aggregation suppression score,[7],1.79
NC[C@H]1O[C@H](O[C@H]2C(O[C@@H]3O[C@H](CO)[C@@H](O)[C@H]3O)[C@@H](O)[C@H](N)C[C@@H]2N)[C@H](N)[C@@H](O)[C@@H]1O (stereo partly specified),rescue above control,[2],-3.87
same,cytochrome c release ratio,[3],0.95
same,inhibition of aggregation,[4],51%
same,glutamate uptake change,[5],-16.8%
same,inclusion score,[6],2
same,aggregation suppression score,[7],0.969
C=C(C)[C@H]1CC=C(C(=O)O)CC1,rescue above control,[2],-1.74
same,cytochrome c release ratio,[3],0.96
same,inhibition of aggregation,[4],-3.17%
same,glutamate uptake change,[5],-7.46%
same,inclusion score,[6],2
same,aggregation suppression score,[7],0.107
same,luciferase signal,[1],24 AU (inactive)
COc1ccc(-c2cc(=O)c3c(O)cc(O[C@@H]4O[C@H](CO[C@H]5O[C@H](C)[C@@H](O)[C@H](O)[C@@H]5O)[C@@H](O)[C@H](O)[C@H]4O)cc3o2)cc1O,rescue above control,[2],-9.51
same,cytochrome c release ratio,[3],0.94
same,inhibition of aggregation,[4],75%
same,glutamate uptake change,[5],6.61%
same,inclusion score,[6],2
same,aggregation suppression score,[7],1.82
CC(C)(C)NC[C@@H](O)COc1nsnc1N1CCOCC1,rescue above control,[2],-14.1
same,cytochrome c release ratio,[3],1.02
same,inhibition of aggregation,[4],-23.4%
same,glutamate uptake change,[5],14.7%
same,inclusion score,[6],2
same,aggregation suppression score,[7],1.29
C1CCN2C[C@H]3C[C@H](CN4CCCC[C@@H]34)[C@H]2C1,rescue above control,[2],-2.03
same,cytochrome c release ratio,[3],1.05
same,inhibition of aggregation,[4],26.9%
same,glutamate uptake change,[5],8.14%
same,inclusion score,[6],2
same,aggregation suppression score,[7],1.49
CC1(C)C2CC[C@]3(C)C(C(=O)C=C4[C@@H]5C[C@@](C)(C(=O)O)CC[C@]5(C)CC[C@]43C)[C@@]2(C)CC[C@@H]1O (stereo partly specified),rescue above control,[2],12
same,cytochrome c release ratio,[3],0.78
same,inhibition of aggregation,[4],25.7%
same,glutamate uptake change,[5],-84.4%
same,aggregation suppression score,[7],1.4
O=c1ccn([C@@H]2O[C@H](COP(=O)(O)OP(=O)(O)OP(=O)(O)O)[C@@H](O)[C@H]2O)c(=O)[nH]1,rescue above control,[2],2.48
same,cytochrome c release ratio,[3],0.87
same,inhibition of aggregation,[4],60.6%
same,glutamate uptake change,[5],11.8%
same,inclusion score,[6],2
same,aggregation suppression score,[7],1.14
same,luciferase signal,[1],36 AU (inactive)
NC(COCc1ccccc1)C(=O)O (stereo unspecified),rescue above control,[2],1.64
same,cytochrome c release ratio,[3],0.75
same,inhibition of aggregation,[4],85.8%
same,glutamate uptake change,[5],3.63%
same,inclusion score,[6],2
same,aggregation suppression score,[7],1.4
COc1ccc([C@@H]2CC(=O)c3c(O)cc(O[C@@H]4O[C@H](CO[C@H]5O[C@@H](C)[C@H](O)[C@@H](O)[C@H]5O)[C@@H](O)[C@H](O)[C@H]4O)cc3O2)cc1O,rescue above control,[2],-5.33
same,cytochrome c release ratio,[3],0.96
same,inhibition of aggregation,[4],83.3%
same,glutamate uptake change,[5],7.48%
same,inclusion score,[6],2
same,aggregation suppression score,[7],1.41
CC(=O)N[C@@H]1[C@@H](C(O)[C@H](O)CO)O[C@](O)(C(=O)O)C[C@@H]1O (stereo partly specified),rescue above control,[2],-7.75
same,cytochrome c release ratio,[3],0.26
same,inhibition of aggregation,[4],-20.4%
same,glutamate uptake change,[5],11.8%
same,inclusion score,[6],2
same,aggregation suppression score,[7],0.464
CC[C@H](C)C(=O)O[C@H]1CCC=C2C=C[C@H](C)C(CCC3C[C@@H](O)CC(=O)O3)[C@H]21 (stereo partly specified),rescue above control,[2],-3.11
same,cytochrome c release ratio,[3],1.24
same,inhibition of aggregation,[4],31.8%
same,glutamate uptake change,[5],12.1%
same,aggregation suppression score,[7],0.746
